# In the library only some 3.5% were active in any assay of this set; here they are far more common.
# FBW7 activator: human FBW7 E3 ligase activation, primary screen | Q969H0 | AlphaScreen FBW7–phospho-cyclin E peptide binding, activator screen | normalized activity (activation), % at 26.1 µM | 650,000 compounds, 0.13% hits; in the data active = normalized activity above about 1.9%;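 note: purified mutant Fbw7 with reduced substrate affinity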
# GPR151 activ: activates the human receptor GPR151. PathHunter beta-arrestin GPR151 cells, luminescence. activation, % at 11.2 µM. 650,000 compounds, 1% hits; in the data active = activation above about 4.9%;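 note: 0% = median of compound wells and 100% = cells with positive control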
# Target sequence (Q8TDV0 whole entry, looked up): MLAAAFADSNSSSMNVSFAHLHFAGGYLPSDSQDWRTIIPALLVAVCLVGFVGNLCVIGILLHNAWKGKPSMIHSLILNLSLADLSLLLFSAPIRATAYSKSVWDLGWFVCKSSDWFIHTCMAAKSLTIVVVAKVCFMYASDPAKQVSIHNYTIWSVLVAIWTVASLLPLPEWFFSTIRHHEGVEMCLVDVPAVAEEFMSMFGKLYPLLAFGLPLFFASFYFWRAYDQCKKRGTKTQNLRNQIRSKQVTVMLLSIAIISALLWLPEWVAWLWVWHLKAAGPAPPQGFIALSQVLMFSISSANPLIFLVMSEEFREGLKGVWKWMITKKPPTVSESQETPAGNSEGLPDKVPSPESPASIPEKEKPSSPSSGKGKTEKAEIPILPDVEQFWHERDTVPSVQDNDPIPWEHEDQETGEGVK
# MITF primary: blocks human microphthalmia-associated transcription factor; inhibition, % at 2.6 µM; O75030; AlphaScreen MITF homodimerization, bead proximity signal; 650,000 compounds, 0.91% hits; AID 1259374; in the data active = inhibition above about 50%;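 note: 0% = vehicle wells with protein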
# TEAD-YAP block: TEAD-YAP interaction inhibition; HEK-TIYL cells, TEAD-Gal4/YAP UAS-luciferase luminescence; inhibition, % at 9.12 µM; 640,000 compounds, 1.4% hits; AID 1259422; in the data active = inhibition above about 32%;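 note: 0% = median of test compound wells and 100% = reference inhibitor wells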
# MITF confirm: confirmation of human MITF inhibitors; 4,700 compounds, 16% hits; inhibition, % at 2.6 µM; AlphaScreen MITF homodimerization, biotin/His-MITF beads; shares compounds with MITF primary;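 active = inhibition above a cutoff derived from the DMSO control wells, cut at about 28% in these data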;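 note: 0% = MITF dimer wells with DMSO only; inhibitors lower the bead chemiluminescence by keeping MITF from dimerizing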
# AS interf DR: AlphaScreen optical interference, dose response counter-screen; AID 1259373; shares compounds with MITF primary; AlphaScreen optical interference counterscreen, cell-free; IC50, µM; 480 compounds, 6% hits; call rule not given here
# AS interf ctr: counter-screen: compounds optically interfering with AlphaScreen; LysRS AlphaScreen counterscreen, signal interference, triplicate; shares compounds with MITF primary; AID 1259376; 4,700 compounds, 7.6% hits; inhibition, % at 2.6 µM;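 active = inhibition above a cutoff derived from the DMSO control wells, cut at about 30% in these data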
# The depositor's hits bear a star; / = not tested or not shown.
SMILES,FBW7 activator,GPR151 activ,MITF primary,TEAD-YAP block,MITF confirm,AS interf ctr,others
CCN(CC)CCCNC(C)C(=O)Nc1cc(C)on1 (configuration not stated),0.1,1.0,79.6*,3.9,11.6,15.9,
O=C(Nc1ccccc1)c1nc[nH]c1C(=O)Nc1ccccc1,-0.1,-0.1,12.1,7.4,/,/,
O=C1/C(=C\N(C(=O)c2ccccc2)c2ccccc2)Sc2ccccc21,-0.3,-2.8,-0.8,3.0,/,/,
Fc1ccc(CN2CCN(Cc3ccc4ccccc4c3)CC2)cc1,-0.1,1.0,78.7*,-7.4,19.7,14.2,
CC1CCN(Cc2nc3c(c(=O)n(C)c(=O)n3C)n2Cc2ccc(F)cc2)CC1,0.2,0.7,50.8*,1.9,5.9,13.2,
CC(=O)Nc1ccc(OS(=O)(=O)c2ccccc2[N+](=O)[O-])cc1,-0.2,-0.5,55.9*,-22.7,-7.8,-1.8,
Cc1cncc2c(S(=O)(=O)N3CCCN(C(=O)CN)C[C@@H]3C)cccc12,-0.5,2.5,11.3,-6.7,/,/,
CC1=NN(c2cccc(C(=O)O)c2)C(=O)/C1=C/c1ccc(C)o1,0.0,-0.3,19.2,29.4,/,/,
NC(=O)c1sc2nc3c(c(-c4ccco4)c2c1N)CC/C3=C\c1ccco1,-0.4,-2.0,117.1*,1.1,110.4*,89.6*,
O=C(c1ccccc1)c1ccc2nc(-c3ccc(NC(=O)c4ccccc4Cl)cc3)[nH]c2c1,0.1,-0.7,-0.7,-28.6,/,/,
Cc1nn2c(N)c(-c3ccc(Cl)cc3)cnc2c1-c1ccccc1,1.0,0.4,15.6,4.2,/,/,
O=C(NCc1cccnc1)C1CCN(CC2CC=CCC2)CC1 (configuration not stated),-0.1,1.5,63.1*,-0.5,11.0,15.0,
O=C(CSc1nnnn1C1CCCC1)c1ccccc1F,0.0,-1.5,116.2*,-61.6,-7.9,23.8,
CC1(c2cccc(Cc3cccc(C4(C)CCCCC4)c3O)c2O)CCCCC1,-0.1,-1.7,11.9,6.3,/,/,
CCN(CCC(=O)Nc1ccc(F)cc1)Cc1ccccc1,0.1,-0.5,4.3,4.5,/,/,
O=C(O)C1(c2ccccc2)CCN(S(=O)(=O)c2ccccc2)CC1,0.1,-1.4,15.8,-2.1,/,/,
O=C(CSc1nsc(SCC(=O)Nc2ccc(Cl)c(Cl)c2)n1)Nc1ccc(Cl)c(Cl)c1,0.4,0.7,58.8*,-9.8,39.0*,10.9,
COc1ccccc1-n1c(SCC(=O)N(C)C2CCCCC2)nnc1-c1ccncc1,0.1,0.9,20.3,0.3,/,/,
COc1cccc(N2C(=O)NC(=O)/C(=C/C=C/c3ccco3)C2=O)c1,0.0,4.2,18.2,3.3,/,/,
O=C(c1ccc(F)cc1)N1CCN(Cc2ccc3ccccc3c2)CC1,0.7,2.6,57.5*,14.6,-8.2,-6.5,
CC(=O)c1ccc(NC(=S)NNC(=O)CC#N)cc1,-0.4,-1.7,92.8*,0.8,12.4,9.9,
COc1cc(CN2CCN(Cc3cccc4ccccc34)CC2)c([N+](=O)[O-])cc1OC,-0.2,2.3,70.1*,-15.4,11.9,0.1,
CCOc1cc(CN2CCN(Cc3ccncc3)CC2)ccc1OC,-0.2,1.4,73.3*,-2.8,7.0,13.8,
CCN1CCN(CCOc2ccccc2OCc2ccccc2)CC1,0.3,-2.5,66.5*,2.8,4.3,4.4,
CN(C(=O)c1cccs1)C(Cc1ccccc1)C1CCN(C(=O)c2ccn(C)n2)CC1 (configuration not stated),1.5,-0.2,73.8*,-23.9,5.6,-1.3,
SMILES,FBW7 activator,GPR151 activ,MITF primary,TEAD-YAP block,MITF confirm,AS interf ctr,others
CCOc1ccc(OCCOCCN2CCN(C)CC2)cc1,0.4,-1.0,71.9*,7.2,12.1,-6.2,
C=CCNC(=O)c1nnc2n(c1=O)CCN2c1ccc(C)cc1,0.0,1.5,-21.8,2.6,/,/,
COc1cc(CN2CCN(C(=O)CC(C)C)CC2)cc(OC)c1,-0.1,0.5,52.7*,2.2,10.9,9.7,
CN(CC(=O)Nc1cccc(I)c1)C1CCCCC1,0.4,-1.3,15.7,-2.1,/,/,
CC(=O)N1CCN(c2ccc(NC(=O)c3ccccc3)cc2)CC1,-0.2,-1.0,37.6,-48.9,/,/,
Cc1c(CNCCC2=CCCCC2)c(C(=O)O)c(C)n1Cc1ccc(F)cc1,-0.1,-0.1,6.9,-8.3,/,/,
COc1ccccc1NS(=O)(=O)c1cccc(NC(=O)NC2(C(F)(F)F)Oc3ccc(Cl)cc3O2)c1 (configuration not stated),0.0,-0.5,68.0*,-6.7,-14.4,3.5,
O=C(N/N=C/C=C/c1ccco1)c1ccncc1,-0.5,-0.3,67.5*,5.0,75.6*,-2.6,AS interf DR=>6.48
Cc1ccc(C)c(NC(=O)CN(C)S(=O)(=O)c2ccc(Br)cc2)c1,0.1,0.3,-4.9,6.5,/,/,
CCOC(c1ccccc1)c1ccc2c(c1)CN(C(=O)Cc1c(C)noc1C)CCO2 (configuration not stated),0.5,-0.6,74.9*,-3.9,-4.9,-3.6,
O=C(NNC(=S)Nc1cccc([N+](=O)[O-])c1)c1ccccn1,-1.6,-1.0,115.4*,-11.9,115.6*,100.3*,
COc1ccccc1CN1CCN(C(=O)c2ccccc2)CC1,0.1,-0.3,59.8*,8.2,6.4,6.8,
O=C(c1ccncc1)N1CCN(Cc2c[nH]c3ccccc23)CC1,-0.1,-1.7,56.3*,-1.7,-14.0,1.8,
CCS(=O)(=O)N1CCN(Cc2cc(Br)ccc2OC)CC1,0.1,0.4,51.8*,23.3,10.5,14.2,
CN(C)c1ccc(/C=C2\N=C3CCCCCN3C2=O)cc1,0.0,-1.3,2.6,-74.6,/,/,
Cc1c(C(=O)Nc2ccc3c(c2)OCCO3)sc2ncnc(N3CCN(c4ccccc4F)CC3)c12,-0.2,-0.4,3.4,-40.5,/,/,
COC(=O)c1sc(N2C(=O)C(=O)/C(=C(/O)c3ccccc3)C2c2ccc(C)cc2)nc1C (configuration not stated),0.1,1.1,19.1,-23.0,/,/,
O=C(NCCN1CCOCC1)c1cccc(CN(C(=O)c2nc3ccc(-c4cn[nH]c4)cc3s2)C2CC2)c1,1.7,1.0,65.8*,15.3,72.7*,5.9,AS interf DR=>6.48
O=C(CNCCCN1CCOCC1)Nc1ccc(N2CCCCCC2)cc1,-0.1,-0.9,75.2*,-3.5,5.3,25.0,
COc1cc(CN2CCN(C(=O)CC(C)C)CC2)cc(OC)c1OC,-0.2,0.7,69.6*,4.0,5.6,1.9,
O=C(O)/C=C/c1cccc(-c2cnn3ccc(NCc4cccnc4)nc23)c1,0.1,-0.2,11.2,-8.9,/,/,
CC(C)CC(c1nnnn1CC1CCCO1)N1CCN(c2ccc(F)cc2)CC1 (configuration not stated),0.0,1.4,0.9,11.9,/,/,
CN1CCN(CC(=O)N2c3ccccc3Sc3ccccc32)CC1,0.0,2.2,0.9,2.9,/,/,
CCOc1ccc(C2C(C(=O)OC)=C(C)NC3=C2C(=O)CC(c2ccc(OC)c(OC)c2)C3)cc1 (configuration not stated),-0.1,0.5,-0.2,-11.1,/,/,
COc1cccc(C(=O)Nc2c3c(nn2-c2ccc([N+](=O)[O-])cc2)CSC3)c1,-0.2,-2.2,-0.5,-1.4,/,/,

# High-throughput results as filed in PubChem.
